Experiment [1] can be described thus: qHTS for Inhibitors of Plasmodium falciparum (DD2) proliferation (AID 504314). In outline: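 Fluorescence read-out (ex 485/em 535 nm) of SYBR Green-stained parasite DNA quantifies intraerythrocytic growth. Cultures at 0.3% parasitemia and 2.5% hematocrit were treated for 72 h; data normalized to DMSO and 0.29 uM artemisinin wells.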
For orientation: In qHTS, concentration-response curves come from the screen itself.

The nature of experiment [2]: qHTS for Inhibitors of Plasmodium falciparum (CP250) proliferation (AID 504320). In outline: (§1)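 Erythrocytes infected with P. falciparum line (0.3% parasitemia, 2.5% hematocrit final) incubated with compounds 72 h at 37 °C, 5% CO2; SYBR Green lysis buffer added, fluorescence read next day. Normalized to 0.29 uM artemisinin and DMSO.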
Experiment [3] can be described thus: qHTS for Inhibitors of Plasmodium falciparum (GB4) proliferation (AID 504315). Note: nearly all actives have a fitted effect of over 50% in size. The method, boiled down:
as §1

Experiment [4] can be described thus: qHTS for Inhibitors of Plasmodium falciparum (7G8) proliferation (AID 504316). Note: nearly all actives have a fitted effect of over 65% in size. The method, boiled down: as §1
A short description of experiment [5]: qHTS for Inhibitors of Plasmodium falciparum (HB3) proliferation (AID 504318). Note: nearly all actives have a fitted effect of over 60% in size. The method, boiled down: as §1

Records with an inconclusive call do not appear. The source made the active and inactive calls. Calls come from the whole dose curve; as a rule, active = well fitted curve in the direction sought with a large enough effect; inconclusive = small, poorly fitted or top-dose-only effect, or another doubt; inactive = no such curve, though single readings can be large; an effect the other way counts as inactive or inconclusive.
Potency is the fitted concentration of half-maximal effect.

For the compound `C#CCCOC(=O)N1C2=NC(C(=O)OC)=C(C(=O)OC)[C@@H]3N(C)c4ccc(OC)cc4[C@]23C[C@H]1C(=O)OC`, the Potency entry in experiment [1] and in experiment [2] was “inactive” in each case.

Turning to `CC(C)(C)OC(=O)NCCCC1=CC2=CC(=O)C(C)(OC(=O)c3cccs3)C(=O)C2=CO1` (stereo unspecified), the Potency result in experiment [3], in experiment [4], in experiment [5] and in experiment [2] was “inactive” each time.

Turning to `COC(=O)N1C2=C(c3ccccc3[C@@H]1CC(=O)Nc1ccc(Br)cc1)[C@@H]1C(=O)N(c3ccccc3)C(=O)[C@@H]1[C@H](C)C2`, the Potency result in experiment [1] and in experiment [2] was “inactive” in each case.

For `CCCCc1nc2c(c3c1C[C@H](C)OC3)CN(C(=O)NCCc1c[nH]c3ccccc13)CC2`, the Potency entry in experiment [3], in experiment [4], in experiment [5] and in experiment [2] was “inactive” in each case.

On to `COC(=O)C1=C(C)N(Cc2ccccc2)C(=NCCc2cccnc2)NC1c1ccc(Br)cc1` (stereo unspecified), for which the Potency is 1.5 µM (active) in experiment [1] and 1.9 µM (active) in experiment [2].

As to `CCN1C(=O)N[C@@H](c2cccs2)C(C(=O)OC)=C1C`, the Potency result in experiment [3], in experiment [4], in experiment [5] and in experiment [2] was “inactive” each time.

For the compound `COC(=O)C1=C(C(=O)OC)[C@@H]2N(C)c3ccc(OC)cc3[C@@]23C[C@@H](C(=O)OC)N(S(=O)(=O)c2ccc(C)cc2)C3=N1`, the Potency result in experiment [1] and in experiment [2] was “inactive” in each case.

On to `CCC(=O)N1C2=C(c3ccccc3[C@@H]1CC(=O)Nc1ccc3ccccc3c1)[C@@H]1C(=O)N(c3ccccc3)C(=O)[C@@H]1[C@H](C)C2`, for which the Potency entry in experiment [1] and in experiment [2] was “inactive” each time.

As to `COC(=O)C1=C(C(=O)OC)[C@@H]2N(C)c3ccc(OC)cc3[C@@]23C[C@@H](C(=O)OC)N(C(=O)CC(C)C)C3=N1`, the Potency result in experiment [1] and in experiment [2] was “inactive” throughout.

For `c1ccc(-c2nc(-c3cccc4ccccc34)c(Nc3ccc4ccccc4c3)o2)cc1`, the Potency in experiment [3], in experiment [4] and in experiment [5] was 1.51 µM (active) each time.

On to `COc1ccc(-c2nc3c(c4c2C[C@H](c2ccccc2)OC4)CN(S(=O)(=O)c2ccc(C#N)cc2)CC3)c(C)c1`, for which the Potency result in experiment [1] and in experiment [2] was “inactive” in each case.

For the compound `C[C@H]1CC[C@H]2C(=O)N(Cc3ccccc3)C[C@H](O)CN2[C@H]1c1cccc(Br)c1`, the Potency result in experiment [1] and in experiment [2] was “inactive” throughout.

On to `C[C@H]1Cc2c(COc3ccccc3)nc3c(c2CO1)CN(C(=O)Cc1cccs1)CC3`, for which the Potency result in experiment [1] and in experiment [2] was “inactive” in each case.

As to `C=CCN1c2ccccc2[C@]23C[C@@H](C(=O)OC)N(C(=O)c4ccc(Br)cc4)C2=NC(C(=O)OC)=C(C(=O)OC)[C@H]13`, the Potency result in experiment [1] and in experiment [2] was “inactive” in each case.

`C#CCCOC(=O)N1C2=NC(C(=O)OC)=C(C(=O)OC)[C@@H]3N(Cc4ccccc4)c4ccccc4[C@]23C[C@H]1C(=O)OC`: the Potency entry in experiment [1] and in experiment [2] was “inactive” throughout.

As for `COC(=O)C1=C(C(=O)OC)[C@@H]2N(Cc3ccccc3)c3ccccc3[C@@]23C[C@@H](C(=O)OC)N(C(=O)CC(C)C)C3=N1`, the Potency result in experiment [1] and in experiment [2] was “inactive” throughout.

`COC(=O)CCC(=O)OC1(C)C(=O)C=C2C=C(C3CC3)N(c3cccc(C#N)c3)C=C2C1=O` (stereo unspecified): the Potency result in experiment [1] and in experiment [2] was “inactive” each time.

As for `COC(=O)c1ccccc1S(=O)(=O)N1CCc2nc(-c3ccccc3)c3c(c2C1)CO[C@@H](C)C3`, the Potency entry in experiment [1] and in experiment [2] was “inactive” each time.

Regarding `COC/C=C/C1=CC2=CC(=O)C(C)(OC(=O)c3cnc4ccccc4n3)C(=O)C2=CN1C1CCCC1` (stereo unspecified), the Potency entry in experiment [3], in experiment [4], in experiment [5] and in experiment [2] was “inactive” throughout.

Take `COC(=O)C1=C(C)N(Cc2ccco2)C(=O)N[C@@H]1c1ccco1`: the Potency result in experiment [1] and in experiment [2] was “inactive” throughout.

Consider `COC(=O)CCC(=O)OC1(C)C(=O)C2=CN(Cc3ccco3)C(c3ccc(OC)cc3)=CC2=C(Br)C1=O` (stereo unspecified), for which the Potency result in experiment [1] and in experiment [2] was “inactive” throughout.

Consider `COC(=O)[C@@H]1[C@@H](C)N(Cc2ccccc2)C(=O)N[C@H]1c1cccc(C(F)(F)F)c1`, for which the Potency result in experiment [1] and in experiment [2] was “inactive” in each case.

Regarding `CC1(OC(=O)C2CCCC2)C(=O)C=C2C=C(c3ccsc3)N(CCc3c[nH]c4ccccc34)C=C2C1=O` (stereo unspecified), the Potency entry in experiment [1] and in experiment [2] was “inactive” throughout.

With `COC(=O)C1=C(C(=O)OC)[C@@H]2N(C)c3ccccc3[C@@]23C[C@@H](C(=O)OC)N(S(=O)(=O)c2c(C)noc2C)C3=N1`, the Potency entry in experiment [1] and in experiment [2] was “inactive” each time.

`COc1ccc(-c2nc3c(c4c2C[C@H](c2ccccc2)OC4)CN(C(=O)Cc2cccs2)CC3)c(C)c1`: the Potency entry in experiment [1] and in experiment [2] was “inactive” in each case.

As to `CC#CCN1c2ccccc2[C@]23C[C@@H](C(=O)OC)N(S(=O)(=O)c4c(C)noc4C)C2=NC(C(=O)OC)=C(C(=O)OC)[C@H]13`, the Potency result in experiment [1] and in experiment [2] was “inactive” in each case.

With `COC(=O)C1=C(C(=O)OC)[C@@H]2N(Cc3ccccc3)c3ccccc3[C@@]23C[C@@H](C(=O)OC)N(S(=O)(=O)c2ccc(C)cc2)C3=N1`, the Potency is 1.69 µM (active) in experiment [3], 1.69 µM (active) in experiment [4] and 1.51 µM (active) in experiment [5].

On to `CCCCS(=O)(=O)N1CCc2nc(-c3ccc(OC)cc3C)c3c(c2C1)CO[C@@H](c1ccccc1)C3`, for which the Potency entry in experiment [1] and in experiment [2] was “inactive” in each case.

On to `COC(=O)N1C2=C(c3ccccc3[C@@H]1CC(=O)Nc1ccc3ccc4cccc5ccc1c3c45)[C@@H]1C(=O)N(c3ccccc3)C(=O)[C@@H]1[C@H](C)C2`, for which the Potency in experiment [3] is 1.51 µM (active); in experiment [4] it was 1.51 µM (active); in experiment [5], 2.13 µM (active); in experiment [2] it was 1.51 µM (active).

`CC#CCN1c2ccccc2[C@]23C[C@@H](C(=O)OC)N(S(=O)(=O)c4ccc(C#N)cc4)C2=NC(C(=O)OC)=C(C(=O)OC)[C@H]13`: the Potency entry in experiment [1] and in experiment [2] was “inactive” in each case.

Consider `COC(=O)C1=C(C(=O)OC)[C@@H]2N(C)c3ccc(OC)cc3[C@@]23C[C@@H](C(=O)OC)N(C(C)=O)C3=N1`, for which the Potency entry in experiment [3], in experiment [4], in experiment [5] and in experiment [2] was “inactive” each time.

The values are drawn from PubChem BioAssay (NCATS).
